Assay results as given in PubChem BioAssay (NCI).
Compounds without any hit were thinned out: in the full panel of roughly 83,000, 20% have a hit.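 Each cell line was grown in a 96-well plate and treated with one concentration of compound for 48 hours. Values below 10 were considered active.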 Unmarked numbers belong to inactive results. The source made the active and inactive calls.

Tests used:
Test in all cases: NCI-60 one-dose screen, 48 h (100 = growth as untreated, 0 = no growth, -100 = all killed)
Details in all cases: 10 µM unless noted
[1] = test system: SR leukemia
[2] = test system: RPMI-8226 leukemia
[3] = test system: OVCAR-8 ovarian
[4] = test system: OVCAR-5 ovarian
[5] = test system: OVCAR-4 ovarian
[6] = test system: SK-OV-3 ovarian
[7] = test system: OVCAR-3 ovarian
[8] = test system: HS 578T breast
[9] = test system: NCI/ADR-RES ovarian
[10] = test system: IGROV1 ovarian

Row | Compound | growth [1] | growth [2] | growth [3] | growth [4] | growth [5] | growth [6] | growth [7] | growth [8] | growth [9] | growth [10]
1 | C#CCN(C)CCCOc1ccc(N(CC)C(=O)c2cc(C(C)C)c(O)cc2O)cc1Cl | -34.3% (active) | -33.5% (active) | 2.93% (active) | 19.7% | 26.1% | 7.75% (active) | 20.6% | 9.36% (active) | -33.1% (active) | –
2 | COc1ccc(NC(=O)NN2C(=O)c3ccccc3N(C)C2c2ccc(OC)cc2)cc1 (stereo unspecified) | 88.4% | 99.1% | 103% | 107% | 96.7% | – | 89.8% | 101% | 92.2% | 108%
3 | COc1ccc(-c2nc3ccccc3n2CC(=O)N=Nc2c(O)[nH]c3ccc(OC)cc23)cc1 | 0.469% (active) | 52% | 6.22% (active) | 86.8% | 50.8% | 104% | 35.5% | 30.3% | 48% | –
4 | CC(Nc1ncnc2ccc(-c3ccc4oc(N)nc4c3)cc12)c1ccccc1 (stereo unspecified) | -53.7% (active) | -17.9% (active) | -40.7% (active) | 25.4% | -85.8% (active) | -22.2% (active) | -19.5% (active) | -31.7% (active) | -18.7% (active) | –
5 | Clc1ccc2c(NCCNC34CC5CC(CC(C5)C3)C4)ccnc2c1 | -35.2% (active) | 0.134% (active) | -63.4% (active) | -37.1% (active) | -57.3% (active) | -83.1% (active) | -52.4% (active) | -45.4% (active) | -71.3% (active) | –
6 | C[C@@H](Nc1c(C#N)cnc2ccc(-c3cnc4[nH]ncc4c3)cc12)c1ccccc1 | -8.05% (active) | -1.82% (active) | 24.4% | 15.2% | 36.9% | 19.5% | 3.49% (active) | -19.5% (active) | 17.7% | –
7 | COc1ccc(NC(=O)CSc2nnc(-c3ccc(-c4nc5ccccc5[nH]4)cc3)o2)cc1 | 35.3% | 18.4% | -24.6% (active) | 55.4% | 38.3% | 98.2% | 41.4% | 45% | 50.1% | –
8 | COc1ccc(NC(=O)Cn2c(/C=C/c3cccc(Br)c3)nc3ccccc3c2=O)cc1 | 78.3% | 42.5% | 14.4% | 47.6% | -45.7% (active) | 36.4% | 36.3% | -0.494% (active) | 31.2% | –
9 | CC(C)(C)OC(=O)N1C/C(=C\c2ccc(F)cc2)C(=O)/C(=C/c2ccc(F)cc2)C1 | -11.1% (active) | -15.4% (active) | -68.3% (active) | -81.9% (active) | -9.66% (active) | 0.0941% (active) | -90% (active) | -6.73% (active) | -56.8% (active) | –
10 | Cc1ccc(Cl)cc1NC(=O)Nc1nc2ccc([N+](=O)[O-])cc2s1 | 1.31% (active) | -18.7% (active) | 1.61% (active) | 2.15% (active) | 7.05% (active) | -28.6% (active) | 2.64% (active) | -13.9% (active) | -17.1% (active) | 8.2% (active)
11 | C/C(=N/O)c1ccc(NC(=O)CSc2nnc(-c3ccc(-c4nc5ccc(Cl)cc5[nH]4)cc3)o2)cc1 | 12.3% | 18.2% | -31.7% (active) | 55.3% | 14.5% | 39.6% | -5.29% (active) | -13.3% (active) | 88.9% | –
12 | COc1ccc2oc(=O)c(-c3csc(N/N=C(\C)c4cc(OC)c(OC)c(OC)c4)n3)cc2c1 | 70.4% | 72.9% | 86.2% | 109% | 86.5% | 172% | 110% | 110% | 77.9% | –
13 | CC1=C(C(=O)Nc2ccccc2)C(c2cccc(Cl)c2Cl)n2c(nc3ccccc32)N1 (stereo unspecified) | 6.58% (active) | 37% | 66.6% | 82.8% | 49.4% | – | 42.2% | 66% | 46.3% | 54.9%
14 | O=C1Nc2cc(-c3ccc(NS(=O)(=O)c4ccc(-c5ccccc5)cc4)cc3)ccc2/C1=C/c1ccc[nH]1 | -33.1% (active) | 21.3% | 52.2% | 61.7% | 21.3% | 98.2% | -19.4% (active) | 59.4% | 62.9% | 73%
15 | O=C1c2cccc3c(N4CCN(c5ccccc5)CC4)ccc(c23)C(=O)N1c1cccc(-c2nn(-c3ccccc3)cc2-c2nc3ccccc3s2)c1 | 90.9% | 95.9% | 106% | 108% | 99.9% | 97.6% | 98% | 102% | 98.3% | –
16 | N#Cc1c(NC(=O)N2CCOCC2)n(-c2ccc(OC(F)(F)F)cc2)c2cc(F)ccc12 | 80% | 57.9% | 99.1% | 88.2% | 87% | – | 111% | 102% | 80.5% | 105%
17 | Oc1ccc(F)c(Nc2nc(SCCN3CCOCC3)nc3c2cnn3CC(Cl)c2ccc(Br)cc2)c1 (stereo unspecified) | -2.59% (active) | 1.15% (active) | 20.2% | 40.5% | 31.9% | 64.2% | 25.8% | -23.9% (active) | 16.4% | –
18 | CCCCCCCCCc1ccc(C(=O)Nc2cc(C)ccc2C(=O)OC)cc1 | 90.1% | 81.6% | 110% | 111% | 94.5% | 107% | 124% | 106% | 109% | –
19 | COC(=O)c1cc(C(=O)C(F)(F)F)n2c3ccccc3c3ccccc3c12 | 60.7% | – | 42.7% | 83.5% | 10.8% | 82.9% | 82.9% | 41.7% | 67.7% | 40%
20 | COc1ccc(N=Nc2c(N)nn3c(N)c(C#N)c(-c4ccc(C)cc4)nc23)cc1 | 44.6% | 3.4% (active) | 66.3% | 99.9% | 53.2% | – | 15.2% | 27.7% | 62.2% | 33.5%
21 | O=C(N/N=C/c1ccc(Br)o1)c1[nH]c2ccc(Br)cc2c1-c1ccccc1 | 5.02% (active) | 10.6% | -35.9% (active) | -21.8% (active) | -17.2% (active) | – | -28.6% (active) | -4.62% (active) | -41.6% (active) | 5.42% (active)
22 | COc1ccc(NC(=O)Cn2c(/C=C/c3cccc(OC)c3)nc3ccccc3c2=O)cc1 | 77.6% | – | 10.4% | 40% | -30.1% (active) | 44.8% | 28.5% | 9.48% (active) | 35.4% | 37.7%
23 | O=C(CSc1nc2c(c(=O)[nH]1)CCCC2)Nc1ccccc1C(=O)O | 88.5% | 104% | 109% | 106% | 125% | – | 91.7% | 108% | 112% | 110%
24 | O=C(CSc1nnc(-c2ccc(-c3nc4ccccc4[nH]3)cc2)o1)Nc1ccc(Br)cc1 | 5.23% (active) | 7.82% (active) | 4.46% (active) | 44.7% | 54.3% | – | 34.2% | 57.2% | 21.5% | 35.8%
25 | Cc1ccc(C(=O)Nc2cc(-c3ccccc3)cc(C(F)(F)F)c2)cc1C#Cc1cnc2cccnn12 | 44.8% | – | 75.3% | 85.3% | 49% | 123% | 95.5% | 85.3% | 63.2% | 93.1%
26 | COc1cccc(C(N)=Nc2ccc(OCCCCCCCCn3cncn3)cc2)c1 | 10.4% | 14.2% | – | 29.6% | 55.5% | 41.7% | – | 37.2% | – | 27.3%
27 | Nc1nn2c(-c3cc4cc(Br)ccc4oc3=O)ccnc2c1N=Nc1ccc(Br)cc1 | 29.7% | – | 14.5% | 11.8% | 12.8% | 22.4% | 5.27% (active) | 28.3% | 14.1% | -16.1% (active)
28 | Nc1nnc(CS(=O)(=O)c2ccccc2)s1 | 108% | 103% | 97.4% | 109% | 121% | – | 104% | 86% | 104% | 101%
29 | Cc1ccc(C2CC(c3ccc(NC(=S)Nc4ccccc4)cc3)=NN2c2ccc(S(N)(=O)=O)cc2)cc1 (stereo unspecified) | 17.8% | 7.06% (active) | 26% | 16.2% | 27.1% | – | 2.37% (active) | 31.7% | 7.5% (active) | 19.2%
